Most compounds without a hit are left out; they make up all but 11% or so of the library.
HPGD inh – qHTS Assay for Inhibitors of HPGD (15-Hydroxyprostaglandin Dehydrogenase); 15-hydroxyprostaglandin dehydrogenase [NAD(+)] (Homo sapiens), P15428; purified HPGD, NADH fluorescence kinetic, PGE2 substrate; Potency, µM, for the others: at the top dose activity change, negative = inhibition, actives largely listed as inhibitors; 150,000 compounds, 4.3% hits; further: potency means the concentration at half of the fitted maximal effect
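20 nM HPGD preincubated 15 min at room temperature with compound in 50 mM Tris-HCl pH 8, 0.01% Tween 20. Started with 1 mM NAD+ and 30 uM prostaglandin E2; NADH fluorescence (360/450 nm) read 5 times over 30-s intervals, last minus first.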
PNC assembly inh – High Content Assay for Compounds that inhibit the Assembly of the Perinucleolar Compartment; PC3M PTB-GFP, PNC prevalence imaging, 16 h; hits give low values; activity change (PNC), negative = inhibition, % at 10 µM; 140,000 compounds, 3.1% hits; AID 2417, 2010;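 active means readout at or below -70, meaning at least 70% loss of cells showing the perinucleolar compartment, a nuclear body marking cancer cells; inconclusive means readout between -30 and a set limit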;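 further: plate controls were DMSO wells for no effect and camptothecin positive control wells for full effect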
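PC3M cells stably expressing PTB-GFP, 750–1000 cells/well, treated 16 h at 37 °C with compound (23 nl of library stock), in duplicate. After paraformaldehyde fixation and Hoechst stain, imaged at 20x; PNC prevalence scored by image analysis.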
ALDH1A1 inh – qHTS Assay for Inhibitors of Aldehyde Dehydrogenase 1 (ALDH1A1). Purified ALDH1A1, NADH fluorescence, propionaldehyde substrate. Potency, µM (doses to about 75.3 µM), inactives show top-dose activity, negative = inhibition, actives largely listed as inhibitors. 220,000 compounds, 7.3% hits;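 further: potency means the concentration at half of the fitted maximal effect; plate controls were no enzyme wells and a reference inhibitor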
Target sequence (P00352 whole entry, looked up): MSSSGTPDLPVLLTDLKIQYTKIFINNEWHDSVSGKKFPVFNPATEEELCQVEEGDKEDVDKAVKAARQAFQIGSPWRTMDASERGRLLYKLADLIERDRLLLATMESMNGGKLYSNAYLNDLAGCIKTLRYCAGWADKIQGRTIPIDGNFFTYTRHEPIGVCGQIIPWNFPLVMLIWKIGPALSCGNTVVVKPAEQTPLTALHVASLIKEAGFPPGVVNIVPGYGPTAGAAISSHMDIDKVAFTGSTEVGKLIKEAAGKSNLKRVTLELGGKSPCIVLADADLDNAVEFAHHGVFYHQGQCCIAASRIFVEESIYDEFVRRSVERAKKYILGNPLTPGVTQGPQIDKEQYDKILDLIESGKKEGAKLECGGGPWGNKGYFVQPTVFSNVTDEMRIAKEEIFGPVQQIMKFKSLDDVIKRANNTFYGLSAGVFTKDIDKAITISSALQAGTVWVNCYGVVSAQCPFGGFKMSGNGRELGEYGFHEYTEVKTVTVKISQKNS
An asterisk follows results filed as active; [ ] = remark or other dose. Unless noted, the call rests on the fitted dose curve; in most records, active means well fitted inhibition curve with a large enough effect (not every such curve was filed as active); inconclusive means small, poorly fitted or top-dose-only effect, or another doubt; inactive means no such curve, though single readings can be large or run the other way. Unless noted, on the % scale 0 is the no-effect control and ±100 the full control effect.

`CCOC(=O)c1c(NC(=S)Nc2ccc(OC)cc2)sc2c1CCCCC2` gave HPGD inh -11%, PNC assembly inh 30 and ALDH1A1 inh inconclusive.
N#C/C(=C\c1ccc(O)c(O)c1)C(=O)OCCc1cccs1 was read as HPGD inh 28µM* and ALDH1A1 inh -11%.
For CCC1=C2CC[C@H]3C(=O)N(c4ccccc4)C(=O)[C@H]3[C@H]2[C@@]2(Cc3ccccc3)C(=NCC3CC3)OC(=O)N2C1=O the results were HPGD inh -4% and ALDH1A1 inh -2%.
Screening CCc1ccc(C(=O)c2ccccc2C(=O)O)s1 returned HPGD inh 0%, PNC assembly inh 63 and ALDH1A1 inh 4%.
Screening OCCN[C@@H]1c2cc(Cl)ccc2-c2c(Cl)cc(Cl)cc21 returned HPGD inh 4% and ALDH1A1 inh 4%[13.5 µM].
`O=C(O)c1ccc(NS(=O)(=O)c2ccc(Cl)cc2)cc1` gave HPGD inh -12%, PNC assembly inh -6 and ALDH1A1 inh 5%.
Cc1cc(C(=O)COC(=O)CC2Sc3ccccc3NC2=O)c(C)n1-c1ccccc1 (stereo not drawn) was read as HPGD inh -2%, PNC assembly inh -21 and ALDH1A1 inh inconclusive.
For COc1cccc(C2C(C(=O)c3sc(C)nc3C)=C(O)C(=O)N2CCN(C)C)c1OC (stereo not drawn) the results were PNC assembly inh 23 and ALDH1A1 inh 11%.
Screening CC(C)(C)N1C(=O)[C@H]2[C@H]3[C@H](O)[C@H](O)C/C(=N/OC[C@@H](O)COCc4ccco4)[C@H]3CC[C@@H]2C1=O returned ALDH1A1 inh 11%[13.5 µM].
CCCCNC(=O)CSc1nc2ccccc2n1S(=O)(=O)c1ccc(Cl)cc1 was read as HPGD inh 2µM*, PNC assembly inh -119* and ALDH1A1 inh 14%.
Screening O=S(=O)(c1ccc(NC(=S)Nc2ccc(OC(F)F)cc2)cc1)N1CCOCC1 returned HPGD inh -5%, PNC assembly inh 43 and ALDH1A1 inh inconclusive.
O=C(O)C1C2CCC(O2)C1C(=O)Nc1ccc(O)cc1 (stereo not drawn) was read as HPGD inh -15%, PNC assembly inh 90 and ALDH1A1 inh inconclusive.
`O=c1c2c(-c3cccs3)csc2[nH]c(=S)n1-c1ccccc1` gave HPGD inh 28µM*, PNC assembly inh inconclusive and ALDH1A1 inh 22µM*.
For CC(C)c1onc(C(=O)N(C)C2CCCCC2)c1[N+](=O)[O-] the results were ALDH1A1 inh -1%.
Screening Clc1cccc(Cl)c1-c1nnc2cccc(Cl)n12 returned HPGD inh -9%, PNC assembly inh -4 and ALDH1A1 inh -2%.
Screening Cc1cccc(/C=C2/SC(=O)N(Cc3ccccc3)C2=O)n1 returned HPGD inh -4%, PNC assembly inh 31 and ALDH1A1 inh 6.3µM*.
`FC(F)(F)c1cccc(NC(=S)NNC(=S)Nc2cccc(C(F)(F)F)c2)c1` gave ALDH1A1 inh 1.6µM*.
Cc1cc(O)c(C(C)C)cc1NC(=O)c1cccc(Cl)c1 was read as HPGD inh -4%, PNC assembly inh 82 and ALDH1A1 inh -12%.
Screening Cc1ccc(N(C(=O)c2csnn2)C(C(=O)NC(C)(C)C)c2cccnc2)cc1 (stereo not drawn) returned ALDH1A1 inh 1%.
Screening O=C(NNc1ccc(O)cc1)c1ccc(Br)cc1 returned ALDH1A1 inh 7.1µM*.
For O=c1c2ccccc2c(-c2ccc(O)cc2)nn1-c1cccc(C(F)(F)F)c1 the results were HPGD inh -10%, PNC assembly inh -85* and ALDH1A1 inh 3%.
`CCc1nnc(SCc2ccc(CSc3nnc(CC)n3N)cc2)n1N` gave HPGD inh -6%, PNC assembly inh 28 and ALDH1A1 inh -1%.
For Nc1ccc2cc3ccccc3cc2c1 the results were HPGD inh 2% and ALDH1A1 inh 2µM*.
`CCc1c(OC(C)=O)c2ccccc2n(C)c1=O` gave HPGD inh -24%, PNC assembly inh inconclusive and ALDH1A1 inh inconclusive.
Cc1ccc(C(=O)OCC(=O)NCCC2=CCCCC2)s1 was read as HPGD inh -21%, PNC assembly inh 0 and ALDH1A1 inh inconclusive.
`CCSc1nnc(NC(=O)c2cccc(OCc3c(C)noc3C)c2)s1` gave HPGD inh 25µM*, PNC assembly inh -111* and ALDH1A1 inh inconclusive.
Screening NC(=S)c1c(Cl)cc(C(F)(F)F)cc1Cl returned ALDH1A1 inh 7%.
For COC(=O)c1ccc(COc2ncnc3c(Cl)cc(Cl)cc23)o1 the results were HPGD inh -2%, PNC assembly inh 18 and ALDH1A1 inh -5%.
Cc1ccc(CNC(=O)CCS(=O)(=O)c2ccc(Br)s2)o1 was read as HPGD inh -16%, PNC assembly inh -2 and ALDH1A1 inh 22µM*.
For O=C(c1cccc(F)c1)N1CCC2(CC1)CN(Cc1ccccc1)C2 the results were HPGD inh -3% and ALDH1A1 inh 3%.
`CCOC(=O)c1c(N)sc2c1CCS(=O)(=O)C2` gave HPGD inh 40µM*, PNC assembly inh -4 and ALDH1A1 inh 28µM*.
For COC(=O)CC1SC(=O)NC1=Nc1ccc(OC)cc1 (stereo not drawn) the results were HPGD inh -11%, PNC assembly inh inconclusive and ALDH1A1 inh -13%.
Cc1ccc(C(=O)NC(C)c2ccccc2)o1 (stereo not drawn) was read as HPGD inh 22µM*, PNC assembly inh 7 and ALDH1A1 inh inconclusive.
`O=C(O)c1ccc(Cc2ccccc2C(=O)O)cc1` gave HPGD inh -6% and ALDH1A1 inh 7%[13.5 µM].
Screening COc1ccc(CNC(=O)c2ccc(Br)o2)cc1 returned HPGD inh 25µM*, PNC assembly inh 33 and ALDH1A1 inh 25µM*.
For Cc1cccc(NC(=O)CCSc2ccccn2)c1 the results were HPGD inh 14µM*, PNC assembly inh 9 and ALDH1A1 inh inconclusive.
For CS(=O)(=O)c1ccc(C2=C(c3ccccc3)C(=O)OC2)cc1 the results were HPGD inh 15% and ALDH1A1 inh 2.8µM*.
`CSc1nnc([C@@H](NC(=O)OC(C)(C)C)C(C)C)o1` gave HPGD inh -2%, PNC assembly inh -25 and ALDH1A1 inh 0%.
Screening CN1C(=O)C2(C(C#N)=C(N)Oc3c2oc(CO)cc3=O)c2ccccc21 (stereo not drawn) returned HPGD inh -1%, PNC assembly inh -18 and ALDH1A1 inh 4%.
O=C1CCCC=C1[C@H](O)c1ccc([N+](=O)[O-])cc1 was read as ALDH1A1 inh -4%[13.5 µM].
Screening COc1ccc(C(CNC(=O)c2ccc(S(=O)(=O)N(C)C)cc2)N2CCCCC2)cc1 (stereo not drawn) returned ALDH1A1 inh 10µM*.
For CCOc1ccc(C(CC(=O)O)NC(=O)C23CC4CC(CC(C4)C2)C3)cc1 (stereo not drawn) the results were HPGD inh -9%, PNC assembly inh -8 and ALDH1A1 inh 15%.

Assay outcomes as filed in PubChem.
